The structures appear in SMILES notation. Where “and” joins values, the source holds several entries; their conditions need not be identical. Identical values can stand only once. Records with an inconclusive call do not appear. Values without a mark were called inactive. Calls of active or inactive are those of the source. Unless noted, calls follow the shape of the dose curve; as a rule, active = well fitted curve in the direction sought with a large enough effect; inconclusive = small, poorly fitted or top-dose-only effect, or another doubt; inactive = no such curve, though single readings can be large; an effect the other way counts as inactive or inconclusive.

The target of experiment [1] is Cellular tumor antigen p53 (Homo sapiens) (UniProt P04637). Description: Primary qHTS for small molecule compounds that upregulate eGFP-tagged delta133p53alpha (in N-terminal) cells. (AID 2060322). Also: nearly all actives have a fitted effect of over 75% in size. Also: potency is read from the fitted curve at half-maximal effect.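 As to activation: series mostly up to about 56 µM; 0% = DMSO vehicle and 100% = reference activator.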 The following applies: NCI-H358 eGFP-delta133p53alpha fluorescence, 24 h; activation: active compounds read high. In short, it runs like this: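 NCI-H358 cells pre-induced 24 h with 10 ng/ml doxycycline to express N-terminal eGFP-delta133p53alpha, then dosed 24 h at 37C without doxycycline; fixed, Hoechst-stained, GFP intensity by laser scanning cytometry, normalized to DMSO (0%) and 57.5 uM 5-azacytidine (100%).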
Chain of Cellular tumor antigen p53 (Homo sapiens) (P04637 whole entry, looked up): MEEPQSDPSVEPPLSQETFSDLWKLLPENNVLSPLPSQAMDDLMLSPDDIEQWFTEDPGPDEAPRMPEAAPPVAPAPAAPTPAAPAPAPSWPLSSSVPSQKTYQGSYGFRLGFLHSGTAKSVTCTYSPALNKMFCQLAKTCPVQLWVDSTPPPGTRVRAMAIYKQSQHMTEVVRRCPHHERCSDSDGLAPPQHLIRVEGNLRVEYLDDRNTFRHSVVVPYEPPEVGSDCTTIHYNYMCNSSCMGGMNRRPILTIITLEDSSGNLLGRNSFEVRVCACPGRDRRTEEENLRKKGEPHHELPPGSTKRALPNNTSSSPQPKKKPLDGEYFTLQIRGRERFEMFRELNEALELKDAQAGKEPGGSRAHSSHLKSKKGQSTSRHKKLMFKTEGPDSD
For orientation: In qHTS, concentration-response curves come from the screen itself.

Experiment [2] has the same target. In words: Primary qHTS for small molecule compounds that upregulate eGFP-tagged delta133p53alpha (in C-terminal) cells. (AID 2060324). Also: potency is read from the fitted curve at half-maximal effect. In short, it runs like this: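 NCI-H358 cells with doxycycline-inducible D133p53a-eGFP (C-terminal tag), pre-induced 24 h with 100 ng/ml doxycycline, plated 800/well in doxycycline-free medium and treated 24 h at 37 °C with compound titrations. Cells were then fixed and Hoechst-stained, and GFP intensity was read by laser scanning cytometry.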

For experiment [3], the target named is Aldehyde dehydrogenase, mitochondrial (Homo sapiens) (UniProt P05091). Description: qHTS for Inhibitors of the Aldehyde Dehydrogenase Family (ALDH2) Validation screens (AID 2061302; active = well fitted inhibition curve with a large enough effect; title and protocol of this record describe different tests; also: potency is read from the fitted curve at half-maximal effect).
Experiment [4] has the same target. Description: qHTS for Inhibitors of the Aldehyde Dehydrogenase Family (ALDH2) Primary screen (AID 2061308).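 Also: plate controls were vehicle for no effect and reference inhibitor for full effect; nearly all actives have a fitted effect of over 55% in size.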
Experiment [5] addresses Retinaldehyde dehydrogenase 3 (Homo sapiens) (UniProt P47895). Description: qHTS for Inhibitors of the Aldehyde Dehydrogenase Family (ALDH1A3) Validation screen (AID 2061312). Also: % is scaled to controls: 0 for no effect and ±100 for the full control effect; nearly all actives have a fitted effect of over 45% in size.
Experiment [6] has the same target. In words: qHTS for Inhibitors of the Aldehyde Dehydrogenase Family (ALDH1A3) Primary screen (AID 2061315).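 Also: plate controls were DMSO vehicle for no effect and reference inhibitor for full effect.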
A short description of experiment [7]: BET inhibitor-based combinations targeting novel dependencies in MECOM-rearranged (r) AML: OCI-AML3 cell line (AID 2202232). Also: nearly all actives have a fitted effect of over 35% in size. Also: potency is read from the fitted curve at half-maximal effect. Particulars: Potency: OCI-AML3 viability. In short, it runs like this: (§1)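 Each compound was tested at eleven concentrations on cells seeded at 500/well. After two days' incubation, ATP-based luminescence reported viability; responses relative to DMSO and blank wells yielded AUC and cell-line-centred Z-AUC.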

A short description of experiment [8]: BET inhibitor-based combinations targeting novel dependencies in MECOM-rearranged (r) AML: MV-4-11 cell line (AID 2202233). Also: nearly all actives have a fitted effect of over 45% in size. Also: potency is read from the fitted curve at half-maximal effect. In short, it runs like this:
(§2)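 First, 500 cells per well were seeded; next, drugs were pinned as 11-point doses; then plates sat 48 hr in the incubator; finally CellTiter-Glo was added and luminescence read, with AUC and Z-AUC computed.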

Experiment [9] can be described thus: BET inhibitor-based combinations targeting novel dependencies in MECOM-rearranged (r) AML: HNT-34 cell line (AID 2202234).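 Also: plate controls were vehicle wells for no effect and cell-free wells for full effect; nearly all actives have a fitted effect of over 35% in size.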 In short, it runs like this: as §2
A short description of experiment [10]: BET inhibitor-based combinations targeting novel dependencies in MECOM-rearranged (r) AML: UCSD-AML1 cell line (AID 2202235). Also: nearly all actives have a fitted effect of over 40% in size. Also: potency is read from the fitted curve at half-maximal effect. Summed up: as §2
A short description of experiment [11]: BET inhibitor-based combinations targeting novel dependencies in MECOM-rearranged (r) AML: AML-191 cell line (AID 2202236; also: nearly all actives have a fitted effect of over 35% in size; also: potency is read from the fitted curve at half-maximal effect). Summed up:
as §1

A short description of experiment [12]: BET inhibitor-based combinations targeting novel dependencies in MECOM-rearranged (r) AML: AML-194 cell line (AID 2202237; also: nearly all actives have a fitted effect of over 40% in size; also: potency is read from the fitted curve at half-maximal effect). In short, it runs like this:
as §1

The nature of experiment [13]: BET inhibitor-based combinations targeting novel dependencies in MECOM-rearranged (r) AML: SET-2 cell line (AID 2202231). Also: nearly all actives have a fitted effect of over 35% in size. Also: potency is read from the fitted curve at half-maximal effect.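 As to viability: plate controls were DMSO treated cells for no effect and wells without cells for full effect.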 Particulars: SET-2 AML cells viability, CellTiter-Glo luminescence, 48 h; viability: active compounds read low, concentration not given here. In short, it runs like this:
as §1

`O=[N+]([O-])c1ccc(-c2nc(-c3ccc(F)cc3)c(-c3ccncc3)[nH]2)cc1`: the activation in experiment [1] was 47.4%. Moreover, the Potency entry in experiment [2], in experiment [3], in experiment [4], in experiment [5], in experiment [6] and in experiment [7] was “inactive” in each case. Further, the Potency result in experiment [9], in [10], in experiment [11] and in experiment [12] was “inactive” each time. Moreover, in experiment [8], the Potency was 16.6 µM (active).
As to `CC[C@]1(O)CC2CN(CCc3c([nH]c4ccccc34)[C@@](C(=O)OC)(c3cc4c(cc3OC)N(C)[C@H]3[C@@](O)(C(=O)OC)[C@H](OC(C)=O)[C@]5(CC)C=CCN6CC[C@]43[C@@H]65)C2)C1` (stereo partly specified), in experiment [1], the activation was 4.91%. For the same molecule, the Potency entry in experiment [2], in experiment [3], in experiment [4], in [5] and in [6] was “inactive” in each case. The Potency was 0.742 µM (active) in [13]; 0.296 µM (active) in experiment [7]; 0.263 µM (active) in [8]; 0.263 µM (active) in experiment [10]; 0.296 µM (active) in experiment [11]; 0.296 µM (active) in experiment [12].
Consider `Cc1nn(-c2ccccc2)c(C)c1/C=N/N1CCN(Cc2ccccc2)CC1`, for which the activation in experiment [1] is -13.7% and -4.24%. For the same molecule, the Potency result in experiment [2], in experiment [3], in [4], in [5] and in experiment [6] was “inactive” throughout.
`COC(=O)C1=CO[C@@H](O)[C@@H]2C(CO)=CC[C@H]12`: the activation in experiment [1] is 8.04%. In addition, the Potency result in experiment [2], in [3], in experiment [4], in experiment [5] and in experiment [6] was “inactive” in each case.
On to `CN1CCN2c3ccccc3Cc3ccccc3C2C1` (stereo unspecified), for which, in experiment [1], the activation was -35.4%. Also, the Potency entry in experiment [2], in experiment [3] and in [5] was “inactive” throughout.
Consider `Nc1nc(Cl)nc2c1ncn2[C@@H]1O[C@H](CO)[C@@H](O)[C@H]1O`, for which the activation in experiment [1] is -6.39%. Also, the Potency entry in [2], in experiment [3] and in [5] was “inactive” each time.
Regarding `Clc1ccc2c(c1)N=C(N1CCNCC1)c1ccccc1N2`, in experiment [1], the activation was 11.7% and 30.8%. Also, the Potency result in experiment [2], in experiment [3], in experiment [4], in [5] and in [6] was “inactive” in each case.
Take `CC(C)(Sc1ccc(CCN(CCCCC2CCCCC2)C(=O)NC2CCCCC2)cc1)C(=O)O`: the activation in experiment [1] is 26.5% and 1.67% and -32.7%. For the same molecule, the Potency result in experiment [2], in experiment [3], in experiment [4], in experiment [5], in experiment [6] and in experiment [8] was “inactive” in each case. The Potency entry in experiment [9], in [10], in experiment [11] and in experiment [12] was “inactive” throughout. The viability – broadly, a read-out of living cells in per cent, often relative to untreated cells – in [13] is 118%.
Take `O=C(O)CCc1ccc(NCc2cccc(Oc3ccccc3)c2)cc1`: the activation in experiment [1] is -48.8% and -14.3% and -8.5%. Further, the Potency entry in experiment [2], in experiment [3], in [4], in experiment [5], in experiment [6] and in experiment [8] was “inactive” in each case. The Potency result in [9], in experiment [11] and in [12] was “inactive” each time. The viability in experiment [13] was 117%.
Regarding `CC(=O)N[C@@H](Cc1c[nH]c2ccccc12)C(=O)OCc1cc(C(F)(F)F)cc(C(F)(F)F)c1`, the activation in experiment [1] was -29.2%. In addition, the Potency entry in experiment [2], in experiment [3] and in experiment [5] was “inactive” throughout.
On to `CCc1cncnc1N1CCN(Cc2nc3ccc(C(F)(F)F)cc3[nH]2)CC1`, for which the activation in experiment [1] is -18% and -36.7% and 26.8%. Moreover, the Potency result in experiment [2], in [3], in experiment [4], in experiment [5], in experiment [6] and in [10] was “inactive” each time. Also, the Potency in experiment [13] is 14.8 µM (active); in experiment [7], 11.8 µM (active); in experiment [8], 18.6 µM (active); in experiment [11], 13.2 µM (active).
For `CCN1CCC[C@H]1CNC(=O)c1cc(S(N)(=O)=O)ccc1OC`, in experiment [1], the activation was -14.2% and 19% and 1.55%. For the same molecule, the Potency entry in [2], in experiment [3], in [4], in experiment [5] and in experiment [6] was “inactive” each time.
Turning to `CC[C@H]1OC(=O)[C@H](C)C(O[C@H]2C[C@@](C)(OC)[C@@H](O)[C@H](C)O2)[C@H](C)[C@@H](OC2O[C@H](C)C[C@H](N(C)C)[C@H]2O)[C@](C)(O)C[C@@H](C)CN(C)[C@H](C)[C@@H](O)[C@]1(C)O` (stereo partly specified), in [1], the activation is -28.2%. Also, the Potency entry in experiment [2], in experiment [3] and in experiment [5] was “inactive” in each case.
With `S=C(S)OC1CC2CC1C1CCCC21` (stereo unspecified), the activation in experiment [1] was -23.4%. In addition, the Potency entry in experiment [2], in experiment [3] and in [5] was “inactive” in each case.
For the molecule `NS(=O)(=O)c1ccc(-n2nc(C(F)(F)F)cc2-c2ccc(Cl)cc2)cc1`, in experiment [1], the activation is -38.9% and -11.9%. The Potency result in experiment [2], in experiment [3], in experiment [4], in experiment [5] and in [6] was “inactive” throughout.
Regarding `Cc1ccc(S(=O)(=O)/C=C/C#N)cc1`, the Potency in [1] is 30.1 µM (active); in experiment [2], 30.1 µM (active); in experiment [3], 0.398 µM (active). In addition, the Potency entry in experiment [5] is “inactive”.
On to `Nc1ncnc2c1c(-c1ccc(Oc3ccccc3)cc1)cn2C1CCCC1`, for which, in experiment [1], the activation was -45.6%. Besides, the Potency result in experiment [2], in experiment [3], in experiment [4], in [5] and in [6] was “inactive” throughout.
For `COc1cc(N)c(Cl)cc1C(=O)OCCN1CCCCC1`, in [1], the activation was -2.92%. The Potency entry in [2], in [3] and in experiment [5] was “inactive” throughout.
In the case of `CCCCCCCCc1ccc(-c2ccc(C(=O)O)cc2)cc1`, in [1], the activation was -87.3%. The Potency result in [2], in experiment [3] and in experiment [5] was “inactive” each time.
For the molecule `Clc1ccc(Cn2c(CN3CCCC3)nc3ccccc32)cc1`, the activation in [1] was -13.4% and 2.33% and -45.4%. Besides, the Potency entry in experiment [2], in [3], in experiment [4], in experiment [5] and in experiment [6] was “inactive” each time. Also, the Potency in experiment [13] was 20.9 µM (active); in experiment [8], 20.9 µM (active); in experiment [10], 20.9 µM (active); in [11], 18.6 µM (active).
